PubChem BioAssay (Tox21)
Calls of active or inactive are those of the source. A call without a number means that no potency is given here. The call rests on the fitted dose curve; in most records, active means well fitted curve in the direction sought with a large enough effect in the repeat runs; inconclusive means weak or mixed curves; inactive means flat fitted curve, though single readings scatter.

Experiment: qHTS assay to test for compound auto fluorescence at 460 nm (blue) in HepG2 cells (AID 720687)
Details: autofluorescence 405/460 nm, 1 h; series mostly up to 46 µM
Description: U.S. Tox21 Program National Center for Advancing Translational Sciences [NCATS] NIH Chemical Genomics Center [NCGC] U.S. Environmental Protection Agency [EPA] National Institutes of Environmental Health Sciences [NIEHS] National Toxicology Program [NTP] U.S. Food and Drug Administration [FDA] Tox21 Assay Overview: Compound auto fluorescence often interferes with screening of the compound library against various biological targets and signaling pathways. Some of these compounds may have fluorophoric properties. Such properties may interfere with the assay outputs resulting in false positives and/or negatives. To decrease such complications and ensure the compound activities are relevant in terms of biological response, the Tox21 10K compound library was screened for auto fluorescence. From the fluorophores used as reporter signals in our screening assays, the auto fluorescence equivalencies of compounds against three fluorophores have been evaluated: Triamterene, Fluorescein and Rose Bengal sodium for blue, green and red fluorescence, respectively. The fluorescence intensities were measured using Excitation/Emission wavelengths at 405/460nm, 485/535nm and 540/590nm for blue, green and red labels, respectively. This assay includes the blue fluorescence data.
Tox21 Assay Protocol Summary: 2,000 HepG2 cells in 5 uL of culture medium (MEM containing 10% FBS) per well were dispensed into black wall/clear bottom 1536-well plates using a Multidrop Combi Dispenser (ThermoFisher Scientific, Waltham, MA). The assay plates were incubated overnight at 37 C to allow cell attachment to the well bottom, followed by the transfer of 23 nL compound or DMSO vehicle by a pintool work station (Kalypsys , San Diego, CA). After the assay plates were incubated for 1 hr at 37 C and 5% CO2, fluorescence intensities in the assay plates were measured by an Envision (PerkinElmer, Shelton, CT) plate reader using three labels for measuring blue, green and red fluorescence at […] 460, 535 and 590 nm respectively.

Structure (SMILES) | Potency
CC(=O)OO | inactive
C[C@]12CCC(=O)C[C@@H]1CC[C@@H]1[C@@H]2CC[C@@]2(C)[C@H]1CC[C@]2(C)O | inactive
c1ccccc1 | inactive
C[C@]12CCC(=O)C=C1C=C[C@@H]1[C@@H]2CC[C@@]2(C)[C@H]1CC[C@@]2(O)CCC(=O)O | inactive
c1ccc2c(c1)Sc1ccccc1N2CC1CN2CCC1CC2 (stereo not given) | inactive
CC(N)Cc1ccc2c(c1)OCO2 (stereo not given) | inactive
CCCCC[C@@H](O)C1C(=O)OC(C)[C@H](O)/C=C/C=C/C=C/C=C/C=C(\C)C(O)C(O)C(O)C[C@H](O)C[C@H](O)C[C@H](O)C[C@H](O)C[C@@H]1O (stereo not given in full) | inactive
CC(C)[C@H]1C(=O)N2CCC[C@H]2[C@]2(O)O[C@](NC(=O)[C@@H]3C[C@@H]4c5cccc6[nH]cc(c56)C[C@H]4N(C)C3)(C(C)C)C(=O)N12 | inactive
C[N+]1([O-])[C@@H]2CC[C@H]1CC(OC(=O)C(CO)c1ccccc1)C2 (stereo not given in full) | inactive
CCN1C[C@]2(COC)[C@H](O)C[C@H](OC)[C@@]34[C@@H]5C[C@@]6(O)[C@H](OC(=O)c7ccccc7)[C@@H]5[C@@](OC(C)=O)([C@@H]([C@H](OC)[C@H]23)[C@@H]14)[C@@H](O)[C@@H]6OC | inactive
COc1ccc(C(c2ccc(OC)cc2)C(Cl)(Cl)Cl)cc1 | inactive
CCC1(c2ccccc2)C(=O)NC(=O)N(C(=O)c2ccccc2)C1=O (stereo not given) | inactive
Cc1nnc2n1-c1ccc(Cl)cc1C(c1ccccc1Cl)=NC2 | inactive
CC(=O)Oc1ccc2c3c1O[C@H]1[C@@H](OC(C)=O)C=C[C@H]4[C@@H](C2)N(C)CC[C@@]341 | inactive
CN1c2ccccc2C(NCCCCCCC(=O)O)c2ccc(Cl)cc2S1(=O)=O (stereo not given) | inactive
NCC[C@H](O)C(=O)N[C@@H]1C[C@H](N)[C@@H](O[C@H]2O[C@H](CN)[C@@H](O)[C@H](O)[C@H]2N)[C@H](O[C@@H]2O[C@H](CO)[C@@H](O)[C@H]2O)[C@H]1O | inactive
O=[N+]([O-])c1c(Cl)c(Cl)cc(Cl)c1Cl | inactive
CCCCc1ccc(C(=O)O)nc1 | inactive
CCNC(C)Cc1cccc(C(F)(F)F)c1 (stereo not given) | inactive
CC(=O)[C@H]1CC[C@H]2[C@@H]3CC[C@@H]4C[C@H](O)CC[C@]4(C)[C@H]3CC[C@]12C | inactive

Structure (SMILES) | Potency
CCCC(C)(COC(N)=O)COC(=O)NC1CC1 (stereo not given) | inactive
O=C(CCl)c1ccc(Oc2ccc(C(=O)CCl)cc2)cc1 | inactive
Clc1ccc(C(Cn2ccnc2)OCc2csc3c(Cl)cccc23)c(Cl)c1 (stereo not given) | inactive
COc1ccc2c3c1O[C@H]1C(=O)CC[C@H]4[C@@H](C2)N(C)CC[C@]314 | inactive
CCN(CC)CCO[C@H]1CC[C@@]2(C)C(=CC[C@@H]3[C@@H]2CC[C@]2(C)C(=O)CC[C@@H]32)C1 | inactive
C[C@H]1CC[C@]2(NC1)O[C@H]1C[C@H]3[C@@H]4CC[C@H]5C[C@@H](O[C@@H]6O[C@H](CO)[C@H](O[C@@H]7O[C@H](CO)[C@@H](O)[C@H](O[C@@H]8OC[C@@H](O)[C@H](O)[C@H]8O)[C@H]7O[C@@H]7O[C@H](CO)[C@@H](O)[C@H](O)[C@H]7O)[C@H](O)[C@H]6O)CC[C@]5(C)[C@H]4CC[C@]3(C)[C@H]1[C@@H]2C | inactive
Oc1cc[c]([Hg][Cl])cc1 | inactive
C[C@@H](CO)NC(=O)[C@@H]1C=C2c3cccc4[nH]cc(c34)C[C@H]2N(C)C1 | inactive
CCCC(=O)OC(C(Cl)(Cl)Cl)P(=O)(OC)OC (stereo not given) | inactive
O=C1Nc2ccc(Cl)cc2C(c2ccccc2Cl)=NC1O (stereo not given) | inactive
NC1=NC(=O)N2CC12 (stereo not given) | inactive
CNC1(c2ccccc2Cl)CCCCC1=O (stereo not given) | inactive
O=S(=O)(O)c1cc(O)ccc1O | inactive
CCCCCc1cc(O)c2c(c1)OC(C)(C)[C@@H]1CCC(C)=C[C@@H]21 | inactive
C[C@@H](Cc1ccccc1)NCCC(c1ccccc1)c1ccccc1 | inactive
CCCCCc1cc(O)c2c(c1)OC(C)(C)c1ccc(C)cc1-2 | inactive
OCC(c1ccc(Cl)cc1)c1ccc(Cl)cc1 | inactive
CCC(N)Cc1c[nH]c2ccccc12 (stereo not given) | inactive
CCON=O | inactive
CCCN1CCC[C@H](c2cccc(O)c2)C1 | inactive
